For 13 compounds, composite z-score and composite Z-score results are on record in PubChem BioAssay.

Activity calls are given as the source filed them.

For one test, the target named is Albumin (Bos taurus) (UniProt P02769). Put plainly: bovine serum albumin binders on microarray, profiling panel, artefact control for SMM control protein annotation, biochemical, small-molecule microarray, Alexa647 label, 635/667 nm fluorescence (AID 1118).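 Also: score merges 667 nm emission intensity and signal-to-noise per printed compound spot.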 Particulars: BSA-A647 binding, fluorescence 635 nm, higher = more signal.
Albumin (Bos taurus), sequence (P02769 whole entry, looked up): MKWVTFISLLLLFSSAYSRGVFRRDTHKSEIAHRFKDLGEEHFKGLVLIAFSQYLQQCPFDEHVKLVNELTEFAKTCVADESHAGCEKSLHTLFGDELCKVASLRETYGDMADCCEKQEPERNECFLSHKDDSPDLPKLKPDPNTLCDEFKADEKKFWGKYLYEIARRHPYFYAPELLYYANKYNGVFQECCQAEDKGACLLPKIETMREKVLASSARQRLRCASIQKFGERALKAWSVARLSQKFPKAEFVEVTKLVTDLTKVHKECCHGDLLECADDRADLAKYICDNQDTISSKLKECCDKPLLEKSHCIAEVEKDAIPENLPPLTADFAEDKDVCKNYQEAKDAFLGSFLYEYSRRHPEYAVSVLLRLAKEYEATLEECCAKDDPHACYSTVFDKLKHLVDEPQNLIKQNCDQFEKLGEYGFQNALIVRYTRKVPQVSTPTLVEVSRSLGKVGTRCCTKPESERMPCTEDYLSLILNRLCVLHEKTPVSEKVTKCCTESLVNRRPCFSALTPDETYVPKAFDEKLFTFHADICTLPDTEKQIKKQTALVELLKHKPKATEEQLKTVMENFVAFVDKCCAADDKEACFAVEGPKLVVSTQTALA
The nature of test [1]: small-molecule microarray binders of probe aXIP, primary screen, biochemical, NeuroSMM set, 635/667 nm fluorescence (AID 1119).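 Also: probe is the protein aXip251-270 applied at 1 µg/mL to compound-printed slides; binding of probe to printed compounds measured as 667 nm fluorescence plus signal to noise.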 To be noted: higher = more signal, called active from +8 up or from −8 down.
Test [2] can be described thus: small-molecule binders of probe aNOTCH3, primary screen, biochemical, small-molecule microarray, 635/667 nm fluorescence (AID 1120).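 Also: probe is a biotin-tagged antibody raised against NOTCH3 rather than NOTCH3 protein; score merges spot fluorescence near 667 nm with spot signal to noise.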 To be noted: higher = more signal.
Test [3] in a line: small-molecule binders of probe aNOTCH2, primary screen, biochemical, small-molecule microarray, 635/667 nm fluorescence (AID 1121).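 Also: score merges feature fluorescence read at 667 nm with its signal to noise.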 Particulars: higher = more signal.
Test [4] concerns the target Carbonic anhydrase 2 (Homo sapiens) (UniProt P00918). Put plainly: CAII small-molecule binders, profiling panel, biochemical, small-molecule microarray, Alexa647-labelled CAII (AID 1122). To be noted: CAII-A647 binding fluorescence, higher = more signal.
The nature of test [5]: COS7 lysate on small-molecule microarray, probe aHis, 635 nm (AID 1123).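 Also: z-score combines 667nm fluorescence intensity with signal-to-noise per printed compound spot.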 To be noted: COS7 cell lysate, fluorescence, higher = more signal.
The nature of test [6]: compound binding in COS7 lysate, probe aLAP1, primary screen, cell lysate, small-molecule microarray (AID 1124).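 Also: lysate comes from COS7 cells expressing LAP1 and is applied at 0.3 µg/mL; score merges spot fluorescence near 667 nm with signal-to-noise over triplicate slides.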 Particulars: probe aLAP1, fluorescence, higher = more signal.
Another test has as its system Sam68 (KHDRBS1). In words: Sam68 small-molecule binders, primary screen, biochemical, small-molecule microarray, 635 nm fluorescence (AID 1125).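 Also: score merges 667 nm channel intensity with signal to noise over triplicate slides.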 To be noted: small-molecule microarray binding, higher = more signal.
The subject of test [7] is Chordin-like protein 2 (CHRDL2). In words: CHRDL2 small-molecule binders, primary screen, biochemical, small-molecule microarray, 635 nm fluorescence (AID 1126).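 Also: printed compound slides probed with Chrdl2 protein at 4 µg/mL for 1 h at 4 C; score merges 667 nm emission intensity with signal to noise over three replicate slides.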 Particulars: small-molecule microarray binding, fluorescence 635 nm; higher = more signal.
Test [8] concerns the target Concanavalin-A (Canavalia ensiformis) (UniProt P02866). Put plainly: ConA small-molecule binders, primary screen, artefact control for SMM control protein annotation, biochemical, small-molecule microarray, Alexa647 label, 635 nm (AID 1127).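 Also: z combines 667 nm emission intensity with signal-to-noise across three replicate slides.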 Particulars: ConA-A647 binding fluorescence, higher = more signal.

Concanavalin-A (Canavalia ensiformis), sequence (P02866 whole entry, looked up): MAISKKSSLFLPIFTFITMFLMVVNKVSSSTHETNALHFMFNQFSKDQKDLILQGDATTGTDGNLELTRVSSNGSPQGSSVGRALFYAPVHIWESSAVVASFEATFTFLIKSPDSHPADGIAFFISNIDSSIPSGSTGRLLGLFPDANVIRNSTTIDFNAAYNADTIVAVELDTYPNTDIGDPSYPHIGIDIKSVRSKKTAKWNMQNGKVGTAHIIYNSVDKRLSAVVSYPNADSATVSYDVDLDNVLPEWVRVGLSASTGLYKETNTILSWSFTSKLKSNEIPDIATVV

Consider `COC(=O)CC=C[C@@H](C)[C@@H]1C=C[C@H](O)[C@@H](CO)O1`, for which the composite z-score with Albumin (Bos taurus) was 0.0642; in test [2], -0.364; in [3] it was -0.0717; in test [4], -0.184; in test [5], 0.189; in test [6], -0.171. Moreover, the composite z-score in the test with Sam68 (KHDRBS1) is -0.111; in test [7] it was 0.951; in [8], -0.379. In [1], the composite Z-score is 0.0543 (inactive).

Consider `COC(=O)CC=C[C@@H](C)[C@@H](C=NOC(C)CN1CCCc2nc(C)c(C)cc21)OC` (stereo not given in full), for which the composite z-score with Albumin (Bos taurus) is 0.0374; in test [2], 0.0833; in [3], -0.176; in test [4], -0.0864; in test [5], 0.132; in [6], -0.201. Besides, the composite z-score came out at 0.263 with Sam68 (KHDRBS1), 0.377 in test [7] and 0.458 in test [8]. In test [1], the composite Z-score is 0.0236 (inactive).

For `CCOC(=O)[C@H](CC(C)C)NC(=O)CCC1CC(OC(=O)NCc2cccc3ccccc23)CC2(CCCC(COC(=O)NCCOC)O2)O1` (stereo not given in full), the composite z-score was 0.222 with Albumin (Bos taurus); 0.0306 in test [2]; -0.0195 in [3]; 0.431 in test [4]; 1.02 in [5]; -0.0557 in [6]. Moreover, the composite z-score with Sam68 (KHDRBS1) was 1.29; in test [7] it was 0.156; in test [8] it was 0.782. The composite Z-score in [1] is -0.166 (inactive).

On to `COC(=O)[C@@H]1CC[C@H](C)[C@@H](c2ccc(C)cc2)N1C(=O)c1ccc(C=NOC[C@@H](C)[C@H](OCc2ccccc2)C(C)C)cc1`, for which the composite z-score with Albumin (Bos taurus) is 0.56; in test [2] it was 0.0271; in test [3], -0.185; in [4], 0.239; in [5], 1.29; in test [6] it was 0.247. In addition, the composite z-score with Sam68 (KHDRBS1) came out at 1.29; in [7], 0.43; in test [8], 0.736. Further, the composite Z-score in test [1] was 3.28 (inactive).

For the compound `CCOC(=O)CCN1C(=O)[C@H]2[C@H]3[C@H](O)[C@H](O)CC(=NOCc4ccccc4)[C@H]3CC[C@H]2C1=O`, the composite z-score with Albumin (Bos taurus) was -0.271; in test [2] it was 0.191; in [3], -0.0467; in [4] it was -0.19; in [5] it was 0.343; in [6], -0.27. Besides, the figures for the composite z-score (with Sam68 (KHDRBS1); in test [7]; in test [8]) were 0.152, 0.578 and -0.477, respectively. The composite Z-score in test [1] is 0.119 (inactive).

As for `CC(C)(C)N1C(=O)[C@H]2[C@H]3[C@H](O)[C@H](O)CC(=NOCc4ccccc4)[C@H]3CC[C@H]2C1=O`, the composite z-score is 0.0116 with Albumin (Bos taurus); 0.0961 in test [2]; -0.057 in [3]; -0.0598 in test [4]; 0.376 in test [5]; 0.699 in test [6]. The composite z-score was -0.217 in the test with Sam68 (KHDRBS1), 0.737 in test [7] and -0.344 in test [8]. The composite Z-score in [1] is -0.491 (inactive).

Take `COc1ccc(O[C@@H]2[C@H](O)CO[C@H]2C=Cc2ccccc2)cc1`: the composite z-score with Albumin (Bos taurus) is 0.529; in test [2], -0.0647; in test [3] it was -0.0488; in test [4], -0.338; in test [5], 0.0177; in test [6] it was -0.798. Further, the composite z-score was 0.116 in the test on Sam68 (KHDRBS1), -0.28 in test [7] and -0.283 in [8]. In test [1], the composite Z-score is -0.176 (inactive).

On to `COc1ccc(O[C@H]2C=C[C@@H](c3ccccc3)O[C@@H]2CON=C(C)C)cc1`, for which the composite z-score was 0.0254 with Albumin (Bos taurus); 0.201 in test [2]; -0.0548 in test [3]; 0.153 in [4]; 0.136 in test [5]; -0.0187 in test [6]. For the same compound, the composite z-score in the test on Sam68 (KHDRBS1) is -1.05; in test [7], 0.0435; in [8] it was 0.0731. In addition, the composite Z-score in test [1] was 0.537 (inactive).

With `CC(=O)Nc1ccc([C@@H]2N[C@H](C(=O)O)CC[C@H]2C)cc1`, the composite z-score with Albumin (Bos taurus) is 0.0499; in [2], -0.132; in test [3] it was -0.203; in test [4], -0.172; in [5], -0.0725; in test [6], 0.0356. Besides, the composite z-score in the test with Sam68 (KHDRBS1) was 0.22; in test [7], 0.65; in test [8] it was 0.36. Also, the composite Z-score in test [1] was 0.237 (inactive).

For the compound `C[C@@H](ON=C1[C@H]2CCn3c(=O)n(-c4ccccc4)c(=O)n3[C@H]2[C@H](O)[C@@H]2O[C@H]12)c1cn([C@@H]2COC[C@H]2O)nn1`, the composite z-score was -0.244 in the test with Albumin (Bos taurus); 0.0159 in [2]; -0.0938 in test [3]; 0.134 in test [4]; -0.282 in test [5]; 0.211 in [6]. Moreover, the composite z-score with Sam68 (KHDRBS1) was 0.509; in [7], 0.534; in test [8], 0.459. For the same compound, the composite Z-score in test [1] was -0.419 (inactive).

For `CC(C)CON=C1C[C@@H](O)[C@@H](O)[C@@H]2[C@@H]3C(=O)N(C(C)(C)C)C(=O)[C@@H]3CC[C@H]12`, the composite z-score with Albumin (Bos taurus) was -0.135; in test [2] it was 0.0039; in [3] it was -0.124; in test [4], 0.11; in test [5], 1.36; in test [6] it was 0.057. The composite z-score in the test on Sam68 (KHDRBS1) was 1.01; in [7] it was 0.297; in test [8], -1.23. Further, the composite Z-score in test [1] is 0.3 (inactive).

On to `COc1ccc(COC(=O)NN=C2C[C@@H](O)[C@@H](O)[C@@H]3[C@@H]4C(=O)N(c5cccc(Oc6ccccc6)c5)C(=O)[C@@H]4CC[C@@H]23)cc1`, for which the composite z-score was 0.267 with Albumin (Bos taurus); 0.123 in [2]; -0.149 in [3]; 0.0806 in [4]; 0.303 in [5]; -0.116 in test [6]. In addition, the composite z-score was -0.456 in the test with Sam68 (KHDRBS1), -0.424 in [7] and -0.337 in test [8]. Further, in test [1], the composite Z-score was 0.807 (inactive).

For the compound `CC(C)=CCCC(C)=CCON=C1C[C@@H](O)[C@@H](O)[C@@H]2[C@@H]3C(=O)N(c4ccc(F)cc4F)C(=O)[C@@H]3CC[C@@H]12`, the composite z-score was 0.572 in the test with Albumin (Bos taurus); 0.0459 in test [2]; -0.14 in [3]; 0.29 in test [4]; -0.217 in test [5]; 0.233 in test [6]. The composite z-score in the test on Sam68 (KHDRBS1) was 0.51; in test [7] it was 1.38; in [8], 0.339. In test [1], the composite Z-score is 0.262 (inactive).
